Assay results from PubChem BioAssay (EPA / NIEHS).
Results filed as inconclusive are left out. Calls of active or inactive are those of the source. Rule for the calls, unless noted: active = hit-call score of the fitted dose curve at least 0.9, where 1 is the maximum; inactive = score below 0.9.

Columns and labels:
[1] = read-out: Interleukin-8 (IL8), CXCL8 (gene 3576); experiment: BSK_3C_IL8: BioMAP Diversity Plus: 3C Assay for Interleukin-8 (IL8) Biomarker Activity (AID 2283020); conditions: primary human endothelial cells (HUVEC); actives raise or lower the signal
Procedure, shortened: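 Primary human umbilical vein endothelial cells (3C system) were exposed to test chemical for 24 h, then IL-8 was quantified by ELISA. Responses were fitted bidirectionally against DMSO vehicle as baseline.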

[2] = read-out: Monokine induced gamma interferon (MIG), CXCL9 (gene 4283); experiment: BSK_3C_MIG: BioMAP Diversity Plus: 3C Assay for Monokine induced gamma interferon (MIG) Biomarker Activity (AID 2283021); conditions: primary human endothelial cells (HUVEC); actives raise or lower the signal;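 for AC50: MIG protein level measured by immunoassay in the treated endothelial cultures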
Procedure, shortened: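 Primary human umbilical vein endothelial cells in the 3C system were exposed to chemical for 24 h, after which MIG was quantified by ELISA. Activity was fitted bidirectionally against DMSO as negative control and baseline.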

[3] = molecular target: human Vitamin D Receptor (VDR), VDR (gene 7421) (UniProt P11473); experiment: ATG_VDR_TRANS: Attagene TRANS-FACTORIAL HepG2 Assay for human Vitamin D Receptor (VDR) (AID 2283022; active = hit-call score of the fitted dose curve at least 0.9, where 1 is the maximum)
Chain of human Vitamin D Receptor (VDR), VDR (gene 7421) (P11473 whole entry, looked up): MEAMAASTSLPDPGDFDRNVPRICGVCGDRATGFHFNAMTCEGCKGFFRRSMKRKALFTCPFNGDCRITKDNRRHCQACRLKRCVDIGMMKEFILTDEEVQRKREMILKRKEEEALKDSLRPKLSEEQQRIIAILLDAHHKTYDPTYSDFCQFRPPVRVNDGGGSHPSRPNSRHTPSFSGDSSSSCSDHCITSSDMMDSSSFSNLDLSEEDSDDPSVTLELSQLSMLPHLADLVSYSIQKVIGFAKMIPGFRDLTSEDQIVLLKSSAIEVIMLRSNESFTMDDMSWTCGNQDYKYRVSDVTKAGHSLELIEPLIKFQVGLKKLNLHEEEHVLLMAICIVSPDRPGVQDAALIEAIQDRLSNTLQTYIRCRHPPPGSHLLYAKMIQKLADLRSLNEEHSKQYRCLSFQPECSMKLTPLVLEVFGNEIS
Procedure, shortened: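 Multiplexed TRANS reporter in HepG2; 24 h treatment; reporter mRNA by RT-PCR plus capillary electrophoresis; upregulation scored relative to DMSO.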

[4] = BSK_3C_SRB: Viability Assessment in the BioMAP Diversity Plus: 3C Assay (AID 2283023); conditions: primary human endothelial cells (HUVEC);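 note: cells read 24 h after compound dosing; fitted both ways against DMSO so a hit may be signal rise or drop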
Procedure, shortened: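 Overt cytotoxicity is gauged in parallel confluent HUVEC cultures by SRB total-protein staining at the time of biomarker measurement, 24 h after dosing. Gain or loss of signal is fitted versus DMSO.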

[5] = read-out: Matrix Metallopeptidase 1 (MMP1), MMP1 (gene 4312); experiment: BSK_BE3C_MMP1: BioMAP Diversity Plus: BE3C Assay for Matrix Metallopeptidase 1 (MMP1) Biomarker Activity (AID 2283024); conditions: primary human bronchial epithelial cells; actives raise or lower the signal
Procedure, shortened: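 Primary human bronchial epithelial cells were dosed with test chemicals, and MMP1 levels were measured by ELISA 24 h later. Data were fitted bidirectionally against DMSO as the negative control and activity baseline.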

[6] = BSK_3C_Vis: BioMAP Diversity Plus: 3C Assay for Morphology Visualization (AID 2283025); conditions: primary human endothelial cells (HUVEC);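 note: fitted both ways so gain or loss versus DMSO counts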
Procedure, shortened: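 Human umbilical vein endothelial cells in the 3C system were imaged by light microscopy 24 h after chemical dosing to record cell morphology. Activity was fitted bidirectionally against DMSO as negative control and baseline; the endpoint serves as a background control.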

[7] = read-out: Pselectin, SELP (gene 6403); experiment: BSK_4H_Pselectin: BioMAP Diversity Plus: 4H Assay for Pselectin Biomarker Activity (AID 2283026); conditions: primary human endothelial cells (HUVEC); actives raise or lower the signal
Procedure, shortened: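 Primary human umbilical vein endothelial cells were exposed to test chemical for 24 h, then cell-surface P-selectin was quantified by ELISA. Activity was fitted bidirectionally against DMSO as negative control and baseline.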

[8] = BSK_4H_SRB: Viability Assessment in the BioMAP Diversity Plus: 4H Assay (AID 2283027); conditions: primary human endothelial cells (HUVEC);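 note: cells exposed to compound for 24 h before staining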;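 for AC50: curves fitted both ways versus DMSO so AC50 may be loss or gain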
Procedure, shortened: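 Absorbance at 560 nm of SRB-stained total protein served as the viability read-out in confluent primary human umbilical vein endothelium 24 h after chemical treatment. Curves were fitted bidirectionally against DMSO as negative control.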

[9] = BSK_BE3C_SRB: Viability Assessment in the BioMAP Diversity Plus: BE3C Assay (AID 2283028); conditions: primary human bronchial epithelial cells;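 for AC50: fitted both ways so AC50 may mark signal gain or loss versus DMSO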
Procedure, shortened: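 SRB total-protein staining (0.1%, after TCA fixation) of chemically dosed human bronchial epithelial primary cells at 24 h; DMSO serves as the negative control for bidirectional curve fitting.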

[10] = read-out: Thrombomodulin, THBD (gene 7056); experiment: BSK_3C_Thrombomodulin: BioMAP Diversity Plus: 3C Assay for Thrombomodulin Biomarker Activity (AID 2283029); conditions: primary human endothelial cells (HUVEC); actives raise or lower the signal
Procedure, shortened: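 Primary human umbilical vein endothelial cells (3C system) were exposed to chemical for 24 h, then thrombomodulin levels were measured by ELISA. Activity was fitted bidirectionally against the DMSO negative control as baseline.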

[11] = read-out: Urokinase-type plasminogen activator receptor (uPAR), PLAUR (gene 5329); experiment: BSK_4H_uPAR: BioMAP Diversity Plus: 4H Assay for Urokinase-type plasminogen activator receptor (uPAR) Biomarker Activity (AID 2283030); conditions: primary human endothelial cells (HUVEC); actives raise or lower the signal
Procedure, shortened: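 Endpoint derived via bidirectional curve fitting against DMSO baseline; readout was ELISA detection of uPAR on umbilical vein endothelial cells at 24 h post-treatment, with SRB-stained parallel cultures assessing cytotoxicity.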

[12] = read-out: Human Leukocyte Antigen - DR isotype (HLADR), HLA-DRA (gene 3122); experiment: BSK_BE3C_HLADR: BioMAP Diversity Plus: BE3C Assay for Human Leukocyte Antigen - DR isotype (HLADR) Biomarker Activity (AID 2283032); conditions: primary human bronchial epithelial cells; actives raise or lower the signal
Procedure, shortened: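 Human primary bronchial epithelial cells in the BE3C system were exposed to chemicals for 24 h, after which HLA-DR levels were quantified by ELISA. Activity was fitted bidirectionally, gain or loss of signal, against DMSO as negative control and baseline.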

[13] = read-out: Vascular cell adhesion molecule 1 (VCAM1), VCAM1 (gene 7412); experiment: BSK_4H_VCAM1: BioMAP Diversity Plus: 4H Assay for Vascular cell adhesion molecule 1 (VCAM1) Biomarker Activity (AID 2283033); conditions: primary human endothelial cells (HUVEC); actives raise or lower the signal;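 for outcome: cell-surface VCAM-1 protein measured by ELISA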
Procedure, shortened: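 Primary human umbilical vein endothelial cells were exposed to chemicals for 24 h, after which VCAM-1 was quantified by ELISA. Responses were fitted bidirectionally against DMSO as negative control and activity baseline.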

[14] = read-out: Interferon-gamma inducible Protein 10 (IP10), CXCL10 (gene 3627); experiment: BSK_BE3C_IP10: BioMAP Diversity Plus: BE3C Assay for Interferon-gamma inducible Protein 10 (IP10) Biomarker Activity (AID 2283034); conditions: primary human bronchial epithelial cells; actives raise or lower the signal
Procedure, shortened: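 Human primary bronchial epithelial cells were exposed to chemicals for 24 hours, after which IP-10 levels were measured by ELISA. Data were fitted bidirectionally against DMSO, which served as the negative control and activity baseline.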

[15] = read-out: Monokine induced gamma interferon (MIG), CXCL9 (gene 4283); experiment: BSK_BE3C_MIG: BioMAP Diversity Plus: BE3C Assay for Monokine induced gamma interferon (MIG) Biomarker Activity (AID 2283035); conditions: primary human bronchial epithelial cells; actives raise or lower the signal;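 for outcome: MIG protein measured by ELISA in BE3C cultures after 24 h of dosing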
Procedure, shortened: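 MIG level was determined by ELISA after 24 h chemical treatment of primary human bronchial epithelial cells. Values were fitted bidirectionally with DMSO as the negative control and activity baseline.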

[16] = read-out: Transforming growth factor beta 1 (TGFb1), TGFB1 (gene 7040); experiment: BSK_BE3C_TGFb1: BioMAP Diversity Plus: BE3C Assay for Transforming growth factor beta 1 (TGFb1) Biomarker Activity (AID 2283036); conditions: primary human bronchial epithelial cells; actives raise or lower the signal
Procedure, shortened: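 Human primary bronchial epithelial cells (BE3C system) were dosed with chemical and TGF-b1 levels measured by ELISA at 24 h. Activity was fitted bidirectionally relative to DMSO negative control as baseline.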

[17] = read-out: Plasminogen activator inhibitor-1 (PAI1), SERPINE1 (gene 5054); experiment: BSK_BE3C_PAI1: BioMAP Diversity Plus: BE3C Assay for Plasminogen activator inhibitor-1 (PAI1) Biomarker Activity (AID 2283037); conditions: primary human bronchial epithelial cells; actives raise or lower the signal
Procedure, shortened: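 Human primary bronchial epithelial cells were exposed to chemical for 24 h, then PAI-1 was quantified by ELISA. Activity was fitted bidirectionally relative to the DMSO negative control baseline.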

[18] = read-out: urokinase plasminogen activator (uPA), PLAU (gene 5328); experiment: BSK_BE3C_uPA: BioMAP Diversity Plus: BE3C Assay for urokinase plasminogen activator (uPA) Biomarker Activity (AID 2283038); conditions: primary human bronchial epithelial cells; actives raise or lower the signal;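 for outcome: uPA protein level quantified by ELISA in cell cultures; uPA read one day after compound addition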
Procedure, shortened: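 Using confluent primary human lung bronchial epithelial cultures, we dosed chemicals, waited 24 h, then ran a uPA ELISA, fitting bidirectionally against DMSO.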

[19] = read-out: Urokinase-type plasminogen activator receptor (uPAR), PLAUR (gene 5329); experiment: BSK_BE3C_uPAR: BioMAP Diversity Plus: BE3C Assay for Urokinase-type plasminogen activator receptor (uPAR) Biomarker Activity (AID 2283039); conditions: primary human bronchial epithelial cells; actives raise or lower the signal;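 note: uPAR protein level measured by ELISA on the cells; cells exposed to compound for one day before measurement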
Procedure, shortened: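 Primary human bronchial epithelial cells were dosed with chemical and harvested 24 h later; uPAR was quantified by ELISA. Activity was fitted bidirectionally against DMSO as negative control and baseline.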

[20] = read-out: Vascular endothelial growth factor receptor 2 (Homo sapiens) (UniProt P35968); experiment: BSK_4H_VEGFRII: BioMAP Diversity Plus: 4H Assay for Vascular endothelial growth factor receptor 2 (VEGFR2) Biomarker Activity (AID 2283031); conditions: primary human endothelial cells (HUVEC); actives raise or lower the signal
Procedure, shortened: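 In this multiplexed HUVEC system, biomarker ELISA was performed after 24 h chemical exposure. Parallel SRB staining (TCA fixation, 560 nm) tracked cytotoxicity; DMSO served as baseline.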

c1ccc2c(c1)sc1ccccc12
outcome [1]: inactive
outcome [2]: inactive
outcome [3]: inactive
outcome [4]: inactive
outcome [5]: inactive
outcome [6]: inactive
outcome [7]: inactive
outcome [8]: inactive
outcome [9]: inactive
outcome [10]: inactive
outcome [11]: inactive
outcome [12]: inactive
outcome [13]: inactive
outcome [14]: inactive
outcome [15]: inactive
outcome [16]: inactive
outcome [17]: inactive
outcome [18]: inactive
outcome [19]: inactive

CC(C)Nc1ccc(Nc2ccccc2)cc1
AC50 [1]: 12.8 µM (active)
AC50 [2]: 20 µM (active)
AC50 [4]: 11 µM (active)
outcome [5]: inactive
AC50 [6]: 9.94 µM (active)
AC50 [7]: 7.42 µM (active)
AC50 [8]: 9.88 µM (active)
AC50 [9]: 33.2 µM (active)
outcome [10]: inactive
AC50 [11]: 14.4 µM (active)
AC50 [12]: 9.07 µM (active)
AC50 [13]: 10.1 µM (active)
AC50 [14]: 6.69 µM (active)
AC50 [15]: 20 µM (active)
AC50 [16]: 20 µM (active)
outcome [17]: inactive
AC50 [18]: 20 µM (active)
outcome [19]: inactive

CC(Cl)CN(C)C (stereo not drawn)
outcome [1]: inactive
outcome [2]: inactive
outcome [3]: inactive
outcome [4]: inactive
outcome [5]: inactive
outcome [6]: inactive
outcome [8]: inactive
outcome [9]: inactive
outcome [10]: inactive
outcome [11]: inactive
outcome [12]: inactive
outcome [13]: inactive
outcome [14]: inactive
outcome [15]: inactive
outcome [16]: inactive
outcome [17]: inactive
outcome [18]: inactive
outcome [19]: inactive

c1nc[nH]n1
outcome [1]: inactive
outcome [2]: inactive
outcome [3]: inactive
outcome [4]: inactive
outcome [6]: inactive
outcome [7]: inactive
outcome [8]: inactive
outcome [9]: inactive
outcome [10]: inactive
outcome [11]: inactive
outcome [12]: inactive
outcome [13]: inactive
outcome [14]: inactive
outcome [15]: inactive
outcome [16]: inactive
outcome [17]: inactive
outcome [18]: inactive
outcome [19]: inactive

O=[N+]([O-])c1ccccc1
outcome [1]: inactive
outcome [2]: inactive
outcome [4]: inactive
outcome [5]: inactive
outcome [6]: inactive
outcome [8]: inactive
outcome [9]: inactive
outcome [10]: inactive
outcome [11]: inactive
outcome [12]: inactive
outcome [13]: inactive
outcome [14]: inactive
outcome [15]: inactive
outcome [16]: inactive
outcome [17]: inactive
outcome [18]: inactive
outcome [19]: inactive

CC(C)(C)OOC(C)(C)C
outcome [1]: inactive
outcome [2]: inactive
outcome [4]: inactive
outcome [5]: inactive
outcome [6]: inactive
outcome [7]: inactive
outcome [8]: inactive
outcome [9]: inactive
outcome [10]: inactive
outcome [11]: inactive
outcome [12]: inactive
outcome [13]: inactive
outcome [14]: inactive
outcome [15]: inactive
outcome [16]: inactive
outcome [17]: inactive
outcome [18]: inactive
outcome [19]: inactive

CCOC(=O)c1ccccc1C(=O)OCC
outcome [1]: inactive
outcome [2]: inactive
outcome [3]: inactive
outcome [4]: inactive
outcome [5]: inactive
outcome [6]: inactive
outcome [7]: inactive
outcome [8]: inactive
outcome [9]: inactive
outcome [10]: inactive
outcome [11]: inactive
outcome [20]: inactive
outcome [12]: inactive
outcome [13]: inactive
outcome [14]: inactive
outcome [15]: inactive
outcome [16]: inactive
outcome [17]: inactive
outcome [18]: inactive
outcome [19]: inactive
